Hits are enriched below; roughly 10% of the tested compounds scored in any of these assays.
Six1-Eya2 blk = qHTS Assay for Inhibitors of the Six1/Eya2 Interaction; AlphaScreen GST-Six1/His-Eya2 binding, biochemical; stronger effect = lower value; AID 651725, 2012; 360,000 tested, 0.56% active; activity change, % (no concentration beside the values); in the data active = activity change below about -65%; inconclusive = mostly about -30% to -63%; also: % is scaled to controls: 0 for no effect and ±100 for the full control effect
Target sequence (O00167 whole entry, looked up): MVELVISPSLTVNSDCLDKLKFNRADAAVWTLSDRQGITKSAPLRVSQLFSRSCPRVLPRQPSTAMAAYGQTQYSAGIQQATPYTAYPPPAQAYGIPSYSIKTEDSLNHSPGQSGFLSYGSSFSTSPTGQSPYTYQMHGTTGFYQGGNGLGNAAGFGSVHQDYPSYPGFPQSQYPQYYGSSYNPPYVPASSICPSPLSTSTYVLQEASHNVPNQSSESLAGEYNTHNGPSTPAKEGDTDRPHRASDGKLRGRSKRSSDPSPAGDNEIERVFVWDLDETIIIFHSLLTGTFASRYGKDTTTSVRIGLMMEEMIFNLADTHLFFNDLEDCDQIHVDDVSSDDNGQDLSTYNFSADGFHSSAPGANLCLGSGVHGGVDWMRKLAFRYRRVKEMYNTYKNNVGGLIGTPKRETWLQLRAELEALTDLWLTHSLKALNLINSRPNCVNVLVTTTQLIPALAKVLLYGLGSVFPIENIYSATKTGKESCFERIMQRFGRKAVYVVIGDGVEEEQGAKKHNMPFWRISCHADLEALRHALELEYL
Target sequence (Q15475 whole entry, looked up): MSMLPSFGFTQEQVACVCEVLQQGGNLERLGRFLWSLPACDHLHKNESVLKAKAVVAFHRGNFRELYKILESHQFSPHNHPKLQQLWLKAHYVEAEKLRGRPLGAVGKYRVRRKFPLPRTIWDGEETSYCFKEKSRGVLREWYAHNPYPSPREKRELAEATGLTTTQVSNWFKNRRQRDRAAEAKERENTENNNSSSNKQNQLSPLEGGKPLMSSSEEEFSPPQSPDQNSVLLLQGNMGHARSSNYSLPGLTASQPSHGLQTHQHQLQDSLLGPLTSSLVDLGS
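Six1/Eya2 binding was read as AlphaScreen signal after compounds were pinned into GST-Six1 plus His-tagged Eya2 (5X stock 250/500 nM) in pH 8.0 Tris/NaCl/TCEP buffer, beads added, then incubated 1 h, 37 C, dark.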
BAZ2B block = qHTS Assay for Inhibitors of BAZ2B. AlphaScreen BAZ2B-H3K14Ac peptide displacement. Potency, µM (titrated, usually from 114 µM), for inactives: at the top dose activity change, negative = inhibition, most hits filed as inhibitors. 360,000 tested, 4.4% active; also: potency is read from the fitted curve at half-maximal effect; % is scaled to controls: 0 for no effect and ±100 for the full control effect; nearly all actives have a fitted effect of over 60% in size
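Complex of BAZ2B and biotin-H3K14Ac (50 nM apiece) forms over 30 min at RT, then faces library compounds up to 110 uM for another 30 min; AlphaScreen beads added, 20 min dark incubation, luminescence read.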
JMJD2A Tudor inh = qHTS Assay for Inhibitors of JMJD2A-Tudor Domain | Potency, µM (highest dose often 114 µM), inactives show at the top dose activity change, negative = inhibition, most hits filed as inhibitors | AlphaScreen JMJD2A-Tudor / H3K4me3 peptide binding | 390,000 tested, 4.4% active; also: potency is read from the fitted curve at half-maximal effect; % is scaled to controls: 0 for no effect and ±100 for the full control effect; nearly all actives have a fitted effect of over 50% in size
HP1b binding inh = HTS for Inhibitors of HP1-beta Chromodomain Interactions with Methylated Histone Tails; Chromobox protein homolog 1 (Homo sapiens), P83916; AlphaScreen HP1-beta / biotin-H3K9me3 peptide binding; Potency, µM (top dose mostly 114 µM), for the others: top-dose activity change, negative = inhibition, usual class: inhibitors; 390,000 tested, 0.56% active; AID 540317, 2011; also: potency is read from the fitted curve at half-maximal effect; nearly all actives have a fitted effect of over 70% in size
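HP1-beta protein (50 nM final) preincubated 30 min at room temperature with biotinylated H3(1-18)K9me3 peptide (50 nM) in PBS pH 7.4, 0.01% Tween-20, then compound added for 30 min. AlphaScreen streptavidin donor/nickel chelate acceptor beads (10 ug/mL final), 30 min dark, luminescence read.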
G9a inh = qHTS Assay for Inhibitors of Histone Lysine Methyltransferase G9a; Potency, µM (top dose mostly 102 µM), without a hit: at the highest dose activity, negative = inhibition, usual class: inhibitors; G9a H3K9 monomethylation, AlphaScreen, 2 h; 350,000 tested, 8.8% active; also: potency is read from the fitted curve at half-maximal effect; % is scaled to controls: 0 for no effect and ±100 for the full control effect; nearly all actives have a fitted effect of over 75% in size
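AlphaScreen detection with an anti-monomethyl H3K9 antibody quantified product after a 2 h room-temperature reaction containing 500 nM biotinylated H3K9 peptide, 20 µM SAM and 20 nM enzyme, which had been preincubated 15 min with compound.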
CtBP-E1A blk = qHTS Assay for Inhibitors of the CtBP/E1A Interaction; CtBP / adenovirus E1A interaction (AlphaScreen); AlphaScreen GST-E1A/His-CtBP binding, 1536-well; stronger effect = lower value; 340,000 tested, 0.49% active; activity change, % (test concentration not listed); in the data active = activity change below about -65%; inconclusive = mostly about -30% to -63%; also: % is scaled to controls: 0 for no effect and ±100 for the full control effect
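Protein mix (5X: 125 nM each GST-E1A, His-CtBP) was incubated with pinned compound 2 h at 37 deg C in dark, in 50 mM Tris pH 8.0 buffer with 300 mM NaCl. Glutathione donor and nickel acceptor beads followed; AlphaScreen signal read after 1 h.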
* hit, by the source's call; ? = inconclusive; . = not tested or not shown; [ ] = another dose, or the depositor's remark. Unless noted, calls follow the shape of the dose curve; as a rule, active = well fitted inhibition curve with a large enough effect; inconclusive = small, poorly fitted or top-dose-only effect; inactive = no such curve, though single readings can be large or run the other way.

SMILES	Six1-Eya2 blk	BAZ2B block	JMJD2A Tudor inh	HP1b binding inh	G9a inh	CtBP-E1A blk
O=C1/C(=C/c2cccc(Cl)c2)CSc2sccc21	0	49%	45%	92%	217%	13
O=C(Nc1ccc(F)cc1)Nc1nnc(SCC(=O)N2CCCCC2)s1	.	2%	6%	71%	?	.
COc1cc(/C=C/c2[nH]c(=O)[nH]c(=O)c2[N+](=O)[O-])cc([N+](=O)[O-])c1O	-18	56µM*	?	-8%	45µM*	.
CCN1c2ccccc2NC2C1C(C(C)=O)C(=O)N2c1ccc(Cl)cc1 (configuration not stated)	-27	?	?	-11%	45µM*	15
COc1ccc(NC(=O)NC2CCCc3ccccc32)c(OC)c1 (configuration not stated)	-5	-19%	-13%	23%	0%	-11
CN(C)CCCNS(=O)(=O)c1ccc(NC2CCCCCC2)c([N+](=O)[O-])c1	-17	?	?	-6%	71µM*	-15
COc1cc([N+](=O)[O-])cc(/C=N/NC(=O)c2cc(-c3ccccc3)nc3ccccc23)c1O	?	50µM*	79µM*	30%	-36%	-88*
COc1cc(OC)cc(C(=O)N2CCN(Cc3ccccc3C(F)(F)F)CC2)c1	-5	35µM*	1.6µM*	?	7.9µM*	-7
O=C(CN1CCSCC1)N/N=C/c1ccccc1F	0	50µM*	3.2µM*	?	1%[12.7 µM]	-3
Cc1ccc(-n2nc(C)c(=O)c(-c3ccccc3)c2NC(=O)C(C)C)cc1	3	-5%	-7%	46%	7%[12.7 µM]	-21
O=[N+]([O-])c1cccc(COc2ncnc3cc([N+](=O)[O-])ccc23)c1	-72*	-26%	?	7%	?	-88*
O=C(OCc1ccccc1F)c1ccc(-c2nnn(Cc3ccccc3)n2)cc1	.	11%	71%	101%	1%[59 µM]	.
O=c1c2c3c(sc2n(CCN2CCOCC2)c(=O)n1Cc1ccco1)CCCCC3	-23	4%	89µM*	-20%	-32%	?
O=C(Nc1ccc(Cl)cc1)Nc1ccccc1CC[N+](=O)[O-]	-1	-28%	22µM*	-8%	-43%	1
Cc1ccc(CN2CCN(/N=C/c3ccccc3)CC2)cc1	-8	?	?	?	?	-4
Clc1nc(NCc2ccco2)c2[nH]cnc2n1	.	.	-2%[57.1 µM]	5%[57 µM]	.	.
Cn1cccc1/C=C1\SC(=S)N(NC(=O)c2ccc(F)cc2)C1=O	?	35µM*	?	-38%	9%	?
CNc1nc(-c2ccc3c(c2)CCN3C(=O)c2ccccc2F)cs1	-20	50µM*	?	?	50µM*	.
C=CCNC(=S)NNC(=O)COc1ccc(Br)cc1	3	5%	?	25%	32µM*	-3
CCCC(=O)Nc1nc2ccc(OCC)cc2s1	4	2%	-14%	23%	-33%	-26
Nc1n[nH]c(N)c1N=Nc1cccc(F)c1	-18	40µM*	?	-17%	?	11
CCC(=O)NC1=C(Cl)C(=O)C(NC(=O)CC)=C(Cl)C1=O	-24	45µM*	4µM*	4µM*	0.25µM*	.
CC(C)C[C@@H](CNCC(=O)[C@H](CC(C)C)NC(=O)c1[nH]cnc1C(=O)N[C@@H](C)CN)NC(=O)c1nc[nH]c1C(=O)N[C@@H](CC(C)C)C(=O)O	-16	.	56µM*	41%	.	-8
CCCCCNc1nc(N2CCCC2)c2c(c1C#N)CCN(C)C2	-4	?	56µM*	-39%	50µM*	-25
Cc1cc(C)n2c(NCc3ccccc3)c(-c3cc4ccccc4o3)nc2n1	2	.	.	.	.	4
SMILES	Six1-Eya2 blk	BAZ2B block	JMJD2A Tudor inh	HP1b binding inh	G9a inh	CtBP-E1A blk
O=C(NNC(=O)c1cccc(Br)c1)Nc1ccc(Cl)cc1	2	-10%	13µM*	?	0%	0
Cc1ccc(S(=O)(=O)NN2C(=O)/C(=C/c3cccs3)SC2=S)cc1	-5	?	?	-14%	20µM*	.
N#Cc1c2n(c3c(=O)[nH]cnc13)CCCC2	-29	17%	-5%	15%	-1%	?
Cc1cccc2c1c1ccc3c(c1n2C)C(=O)C=CC3=O	-13	5µM*	25µM*	6.3µM*	2µM*	.
CCOC(=O)CN1CC23C=CC(O2)C(C(=O)NCc2cccs2)C3C1=O (configuration not stated)	3	-1%	6%	40%	10%	2
CC(=O)Nc1cc(-c2ccoc2)cn2c(-c3ccccc3)cnc12	-14	.	.	.	.	-11
CCc1n[nH]c(=S)n1/N=C/c1c(O)ccc2ccccc12	3	-24%	14µM*	37%	?	.
O=C(COCC(=O)N1CCOCC1)N1CCOCC1	8	0%	-6%	28%	1%	-2
COc1ccc(Br)c2oc(SC)cc(=O)c12	?	?	-10%	32%	40µM*	?
CCCC(C(=O)Nc1ccc(S(=O)(=O)N2CCOCC2)cc1)c1ccccc1 (configuration not stated)	-10	7%	-7%	13%	33%[12.7 µM]	-22
COc1ccc(NS(=O)(=O)c2cc(NC(=O)c3ccc(=O)[nH]c3)ccc2N2CCCC2)cc1	-19	40µM*	?	-14%	.	?
CC1=C(C(=O)OC(C)C)C(c2cccs2)N2C(=O)C(C)SC2=N1 (configuration not stated)	-12	2%	79µM*	15%	2%	-7
CCN1CCCC1CNC(=O)c1ccc(Sc2ccc(F)cc2)c([N+](=O)[O-])c1 (configuration not stated)	-2	?	-23%	5%	?	1
O=S(=O)(c1ccc2c(c1)OCCO2)N1CCN(S(=O)(=O)c2cc(F)c(Br)cc2F)CC1	.	.	-14%	.	.	.
O=C(NCCCN1CCCCC1)c1ccc2c(c1)ncn2C1CCCC1	4	-19%	-8%	43%	45µM*	4
COc1ccc(N2CC(NC(=O)COc3ccccc3C)CC2=O)cc1OC (configuration not stated)	.	-2%	-14%	39%	14%[59 µM]	.
CCN(CC)CCCNC(=O)c1ccc(OCC(=O)Nc2ccccc2C(F)(F)F)c(OC)c1	2	-5%	-8%	28%	60%	7

From PubChem BioAssay
